What was measured:
Assay type in all cases: functional
[1] = molecular target: Solute carrier family 2, facilitated glucose transporter member 1 (Homo sapiens) (UniProt P11166); assay: ST_JUDE_LEISH: Cytotoxicity at 2uM final concentration against transgenic Leishmania Mexicana promastigotes LmGLUT1 that are glucose transport deficient and complemented with the human glucose transporter GLUT1. Activity is measured by DNA content using SYBR green in vitro
[2] = molecular target: Hexose transporter 1 (Plasmodium falciparum) (UniProt O97467); assay: ST_JUDE_LEISH: Cytotoxicity at 2uM final concentration against transgenic Leishmania Mexicana promastigotes LmPfHT that are glucose transport deficient and complemented with the Plasmodium falciparum hexose transporter. Activity is measured by DNA content using SYBR green in vitro
[3] = molecular target: Glucose transporter (Leishmania mexicana) (UniProt O61059); assay: ST_JUDE_LEISH: Cytotoxicity at 2uM final concentration against transgenic Leishmania Mexicana promastigotes LmGT2 that are glucose transport deficient and complemented with the L. Mexicana glucose transporter 2. Activity is measured by DNA content using SYBR green in vitro

Chain of Solute carrier family 2, facilitated glucose transporter member 1 (Homo sapiens) (P11166 whole entry): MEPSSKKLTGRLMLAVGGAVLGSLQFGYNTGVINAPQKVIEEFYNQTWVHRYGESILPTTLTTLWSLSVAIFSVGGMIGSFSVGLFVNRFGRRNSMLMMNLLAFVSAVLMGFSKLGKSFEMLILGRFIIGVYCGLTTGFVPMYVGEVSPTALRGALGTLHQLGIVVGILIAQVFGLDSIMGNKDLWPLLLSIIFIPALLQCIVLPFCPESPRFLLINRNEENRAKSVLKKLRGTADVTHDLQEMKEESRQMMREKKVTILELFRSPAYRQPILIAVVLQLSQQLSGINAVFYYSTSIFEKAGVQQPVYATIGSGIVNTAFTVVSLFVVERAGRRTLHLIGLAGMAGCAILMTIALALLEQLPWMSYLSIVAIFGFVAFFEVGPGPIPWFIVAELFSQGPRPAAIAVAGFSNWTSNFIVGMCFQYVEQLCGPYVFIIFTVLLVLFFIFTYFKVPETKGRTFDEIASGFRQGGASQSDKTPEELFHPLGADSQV

SMILES	inhibition [1] [%]	inhibition [2] [%]	inhibition [3] [%]
COc1ccccc1CNC(=O)c1cc(Br)cc(N2CCN(c3ccncc3)CC2)c1	1.71	2.47	0.83
CS(=O)(=O)c1ccc(CNCc2cccc(-c3cccc(-c4nc5ccccc5[nH]4)c3)c2)cc1	2.3	0.28	-2.15
CC(C)COc1ccc(Cl)cc1Cc1nc(-c2nc3ccc(CN4CCCC4)cc3[nH]2)co1	2.58	3.58	3.07
Cc1ccccc1C1CCN(C2CCC(NC(=O)/C=C/c3ccc(C(F)(F)F)cc3)CC2)CC1 (centres undefined)	0.43	1.57	1.85
COc1ccc2c(=NN=Cc3cccc(C)n3)cc(-c3ccccc3)[nH]c2c1	4.3	2.19	4.08
Cc1cc(NC(=O)NCCN2CCC(NS(=O)(=O)c3ccccc3F)CC2)c2ccccc2n1	1.57	2.12	0.24
NCC(=O)Nc1cccc(Nc2nccc(-c3c(-c4cccc(NC(=O)c5ccccc5)c4)nn4ccccc34)n2)c1	3.36	7.49	1.14
CCC1CN2CCc3c([nH]c4ccccc34)C2CC1CC1NCCc2cc(OC)c(OC)cc21 (centres undefined)	1.68	4.6	0.99
CN1CCN(c2ccc(Nc3ccnc4ccc(-c5ccccc5)cc34)cc2)CC1	1.32	1.83	-1.67
COc1cc(Cc2cnc(N)nc2N)cc(OCCCCc2ccc([N+](=O)[O-])cc2)c1OC	-1.12	-1.89	1.51
Oc1ccc(CCNc2nc(N/N=C/c3ccc(Cl)cc3)nc(N3CCNCC3)n2)cc1	-0.62	1.75	0.33
O=C(/C=C/c1ccc(Cl)c(Cl)c1)NCCCCCN1CCCC(C(=O)Nc2ccc(Cl)cc2)C1 (centres undefined)	3.76	5.09	2.58
Cc1cc(N(C)C)nc(Nc2ccc(NC(=O)Nc3ccccc3)cc2)n1	2.43	3.74	4.26
Cc1nc(N)nc(N)c1-c1ccc(Cl)c(Cl)c1	6.9	5.53	5.34
CC(C)(C)CC(C)(C)c1ccc(O)c(C(=O)Nc2cccc([N+](=O)[O-])c2)c1	1.48	2.51	1.44
NC1=NC(c2ccccc2)(c2ccccc2)C(=O)N1CCCCc1ccccc1	-0.67	0.44	-1.44
Fc1ccc2[nH]c(-c3ccc(-c4ccc(CN5CCCCC5)cc4)cc3)nc2c1	8.66	7.06	5.34
CCCCCCCCc1c(C)nc(C)c(C#N)c1O	5.8	6.51	5.78
COc1ccccc1CCNc1nc(C)cc(N[C@@H](Cc2ccccc2)C(=O)NCCc2ccccc2)n1	7.15	7.61	2.86

SMILES	inhibition [1] [%]	inhibition [2] [%]	inhibition [3] [%]
COc1ccc(Cc2cnc3nc(N)nc(N)c3c2C)cc1	39.5	49.3	41.3
Oc1cc(Nc2ccnc3cc(-c4cccc(CN5CCCCC5)c4)ccc23)c(F)cc1Cl	3.41	2.51	2.54
COC(=O)Cn1c(C2CCN(CC3CCN(C(=O)/C=C/c4ccc(Cl)c(Cl)c4)CC3)CC2)nc2ccccc21	3.09	0.62	2.04
CCCCNC(=O)[C@H](CC1CCCCC1)NC(=O)c1ccc(O)c(-c2cccc(C(F)(F)F)c2)c1	2.16	3.75	3.61
CCOC(=O)c1ccc(NC(=O)Nc2ccc(Cn3ncc(N4CCCNCC4)c(Cl)c3=O)cc2)cc1	8.8	12.6	7.11
O=C1c2ccccc2C(=O)N1CCOc1c(Br)cc(Br)cc1CNCCCNc1cc(=O)c2ccccc2[nH]1	2.28	1.96	3.03
NC(=O)c1ccccc1Nc1nc(Nc2cccc(N3CCN(CCO)CC3)c2)ncc1Cl	64	67.3	57.8
O=C(Nc1ccc(C(F)(F)F)cc1)NC1CCN(c2ccnc3ccccc23)C1 (centres undefined)	8.02	7.55	7.55
CC(C)(C)c1cc(NC2CC2)nc(-c2ccccn2)n1	1.4	3.18	4.03
CCCn1c(Sc2ccc(C#N)c([N+](=O)[O-])c2)nnc1-c1ccc(OC)cc1	1.76	0.24	-0.23
Cc1cccc(Cn2ccc3c4c(N)nc(N)nc4ccc32)c1	80.8	81.5	81.5
COc1ccc(C)c(Nc2ccnc(Nc3ccc(-c4cnc[nH]4)cc3)n2)c1	2.85	2.37	3.29
Cc1noc(C)c1CN1CCCN(c2ccc3c(c2)CCN(Cc2ccc(-c4ncc[nH]4)cc2)CC3)CC1	1.29	3.6	1.65
COc1ccc2nccc([C@@H](O)CN3CCC(NCCOc4cccc(F)c4F)CC3)c2c1	4.54	4.96	-0.41
Cc1cccc(Nc2c(-c3cc(Br)ccc3O)nc3ncccn23)c1	0.12	-0.3	-1.33
O[C@H]1[C@H](OCc2ccc(-c3ccccc3)cc2)CC[C@@H]1N1CCCCC1	0.73	1.54	8.6
O=C(/C=C/c1ccc(Cl)c(Cl)c1)NCCCCCN1CCCN(C(=O)Nc2ccc(Br)cc2)CC1	10.6	10.3	10.2
Cc1nc2ccccc2c(=O)n1NCc1ccc(Cl)c(Cl)c1	-1.5	-1.58	0.11
O=C(NCc1ccc(Cl)c(Cl)c1)c1cc(CNC2CCNCC2)ccc1O	0.91	5.71	2.11

From ChEMBL document CHEMBL3433997, “St. Jude Leishmania screening dataset” (2016)
